# Assay results as given in the OligoGym collection.
# Target: C3orf64
# Assay: pooled miR-30 sensor sort-seq; sequence = guide strand
# Settings: shRNA
# Also: reference of the scale not given here.
row,Sequence,sensor-assay potency score (higher = more potent)
1,TTAGCATCTTCTATAGGTCTGA,0.396
2,TATAGCTTTGTAGCTCAGCAAA,-1.7
3,TTTCCTACCACAAACAGTGTTA,-0.00284
4,TATAACATGGTCCTATAGCTTG,-1.11
5,TAAACAAGTTGGAACACTCTGG,0.509
6,TTAGTTGATCTAAAAACCCAAG,-1.13
7,TTAATCACAAATGCTCTCCATG,-0.629

# Target: C4orf27
# Assay: as above
# Settings: shRNA
row,Sequence,sensor-assay potency score (higher = more potent)
1,TCTACTGGAACAACCAAGCCTG,-0.00895
2,TTCTTTTCGAAGGTCACTGGAG,-0.538
3,TTCATCATTAGCAAACTGCACA,-0.513
4,TTTATCTACTGGAACAACCAAG,-0.789
5,TTAGTCTCTCCTCATCACTTGC,-0.932
6,TATAATGATTTTCTACTTCTTT,-0.484
7,TATGTTCTCTTGACTTCTGTTT,-0.298
8,TTCTCTTGAGGTCAGCATCTGT,-0.164
9,TAATGGTCTGGAACTCAGGAGG,-0.721
10,TATTTCTCTAAGTTTTTTCGTC,-0.0754
11,TTATCTACTGGAACAACCAAGC,-0.86
12,TTATACAATTTTTCTTTGCTTC,-0.21

# Target: C4orf45
# Assay: as above
# Settings: shRNA
row,Sequence,sensor-assay potency score (higher = more potent)
1,TTCCTTTTTTGGTAGCTTCGGC,-0.246
2,TTTTTCTAACGCCAGATGCTGT,-0.936
3,TATTTTGCTGGCAAGCTTCTAT,-0.0491
4,ATAAATATCTGAGATCTCCAGT,0.467
5,TTATGTAGTCTGGACCTGTAAA,-1.37
6,TAGGTGGTTTGGAAGCTCTTGG,-0.261
7,TAATCCTTTATGTAGTCTGGAC,-0.844
8,TTATATTTTGCTGGCAAGCTTC,-1.08
9,TTTTGGTAGCTTCGGCAGCTTA,-1.74
10,TTAGGTGGTTTGGAAGCTCTTG,-0.244
11,TCTCTGATCAGTGTCCTCGAAA,-0.979
12,TTATACTGTGGTATTCTCCAAC,-0.109

# Target: C5AR1
# Assay: as above
# Settings: shRNA
row,Sequence,sensor-assay potency score (higher = more potent)
1,TGATGCTGTACAATGGACGTGA,0.655
2,TTAGAAGTTTTATCCACAGGGG,-0.274
3,TTAACTCACTTACAAGAGCTTA,-0.512
4,TAAACACCAGCAGAAAGCGGTC,-1.02
5,AAGTGTAACAAATCGTGAGCGT,-0.136
6,TACTTGTCTGTATTCTGAGTTC,-0.656
7,TCTACTTGTCTGTATTCTGAGT,-0.792
8,TAACTCACTTACAAGAGCTTAG,-0.132
9,TTATTCAGCAGCAGGAAGGTGG,-0.586
